# Only some compounds are listed: those with a hit (about 19% of all), similar ones and a draw of the others.
# Giardia kill: kills Giardia lamblia. activity change, % at 7.66 µM, hits read low. AID 540267. Giardia lamblia trophozoite viability. actives 0.15% (n = 340,000); in the data active = activity change below about -80%; inconclusive = between about -30% and that limit;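 also: parasites exposed to compound for two days anaerobically before the ATP read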
#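 Killing of trophozoites was scored by loss of ATP luminescence after a 48 hrs anaerobic exposure to compounds at 37 deg C, using 100 cells per well.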
# IL1B secr inh: blocks inflammasome-driven IL-1 beta release | THP-1 LPS/ATP IL-1B secretion, AlphaLISA, 16 h; stronger effect = lower value | activity change, % at 57.5 µM | actives 4.7% (n = 360,000) | AID 743279; in the data active = activity change below about -50%; inconclusive = mostly about -30% to -49%
#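 Secreted IL-1B measured by AlphaLISA bead assay after 16 h compound exposure of THP-1 cells; compounds (final up to 57.5 uM) added 1 h before LPS (250 ng/mL) and ATP (1.25 mM) stimulation; lower signal means less secretion.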
# TDP1 inh: blocks human tyrosyl-DNA phosphodiesterase 1; recombinant TDP1, AlphaScreen DNA substrate cleavage; Potency, µM (top dose mostly 130 µM), for inactives: at the highest dose activity change, negative = inhibition, actives largely listed as inhibitors; actives 0.28% (n = 350,000); AID 485290; also: potency is read from the fitted curve at half-maximal effect; nearly all actives have a fitted effect of over 40% in size
# Target sequence (Q9NUW8 whole entry, looked up): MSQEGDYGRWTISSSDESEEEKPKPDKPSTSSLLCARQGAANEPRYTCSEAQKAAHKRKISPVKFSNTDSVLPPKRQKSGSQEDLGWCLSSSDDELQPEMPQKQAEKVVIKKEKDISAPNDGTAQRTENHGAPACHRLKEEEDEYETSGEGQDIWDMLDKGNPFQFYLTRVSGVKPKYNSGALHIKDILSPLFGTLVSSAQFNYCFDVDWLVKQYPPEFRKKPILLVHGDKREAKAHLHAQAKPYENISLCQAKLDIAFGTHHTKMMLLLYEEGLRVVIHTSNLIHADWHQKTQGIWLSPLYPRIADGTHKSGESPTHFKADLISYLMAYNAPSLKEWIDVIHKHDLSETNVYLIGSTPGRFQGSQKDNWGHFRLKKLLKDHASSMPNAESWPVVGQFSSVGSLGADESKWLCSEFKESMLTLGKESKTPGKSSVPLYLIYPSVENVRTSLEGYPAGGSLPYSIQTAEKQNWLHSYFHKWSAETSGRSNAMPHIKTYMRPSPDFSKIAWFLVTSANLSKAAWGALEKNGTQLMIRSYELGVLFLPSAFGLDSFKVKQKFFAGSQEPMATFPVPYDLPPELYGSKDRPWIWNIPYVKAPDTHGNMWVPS
#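 Here, a 5' biotin and 3' phosphotyrosine-FITC DNA oligonucleotide reports Tdp1 activity: intact substrate bridges AlphaScreen beads, while cleavage leaves a 3' phosphate and drops signal. All incubations at room temperature.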
# DT40 TDP1 no CPT: qHTS for Inhibitors of human tyrosyl-DNA phosphodiesterase 1 (TDP1): qHTS in cells in absence of CPT | DT40 Tdp1-/- hTDP1 cells, no CPT, ATP luminescence, 48 h | Potency, µM (doses to about 46.2 µM), for inactives: at the highest dose activity change, negative = growth inhibition, actives largely listed as inhibitors | actives 15% (n = 420,000); also: potency is read from the fitted curve at half-maximal effect; nearly all actives have a fitted effect of over 55% in size
#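 Growth kinetics read by CellTiter-Glo luminescence after ≥48 hr at 37 °C. Cells: DT40 Tdp1-/- stably carrying human TDP1, 400 per well, compound exposure in the absence of CPT (DMSO vehicle).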
# DT40 TDP1 CPT: growth inhibition of DT40 Tdp1-/-;hTDP1 cells with camptothecin (screen for TDP1 inhibitors); actives 12% (n = 420,000); Potency, µM (series often up to 46.2 µM), inactives show at the highest dose activity change, negative = growth inhibition, hits mostly inhibitors; chicken DT40 Tdp1-/-;hTDP1 cells + 20 nM CPT, ATP luminescence, 48 h; also: potency is read from the fitted curve at half-maximal effect; nearly all actives have a fitted effect of over 55% in size
#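 Chicken DT40 Tdp1-/- cells complemented with human TDP1, 400 cells/well, exposed to compounds plus 20 nM camptothecin for at least 48 h at 37 C; viability read as ATP content by CellTiter-Glo luminescence.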
# ELG1 repair inh: ELG1-dependent DNA repair inhibition; AID 504467; HEK293T ELG1-luciferase reporter, luminescence, 16 h; DNA damage induced by 5-fluorouridine; Potency, µM (top dose mostly 46.1 µM), without a hit: at the top dose activity change, negative = inhibition, hits mostly inhibitors; actives 2.3% (n = 330,000); also: potency is read from the fitted curve at half-maximal effect; nearly all actives have a fitted effect of over 55% in size
#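 Luminescence from the luciferase reporter, measured 30 min after ONE-Glo reagent at room temperature, was the read-out. Beforehand, 2,000 cells per well were exposed for 16 hr at 37 °C to 5-fluorouridine together with compound or vehicle.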
# Active calls of the source: *; u = inconclusive; x = not tested or not shown; [ ] = another dose, or the depositor's remark. Unless noted, calls follow the shape of the dose curve; as a rule, active = well fitted curve in the direction sought with a large enough effect; inconclusive = small, poorly fitted or top-dose-only effect, or another doubt; inactive = no such curve, though single readings can be large; an effect the other way counts as inactive or inconclusive. % is scaled to controls: 0 for no effect and ±100 for the full control effect.
SMILES,Giardia kill,IL1B secr inh,TDP1 inh,DT40 TDP1 no CPT,DT40 TDP1 CPT,ELG1 repair inh
Cc1ccc2c(Cl)cc(Cl)c(OCC(=O)NC(C)(C)C)c2n1,-1,11,2%,23µM*,u,u
Cc1cccc2sc(NC(=O)C3c4ccccc4Oc4ccccc43)nc12,12,-5,4%,u,12µM*,u
Cc1ccc(/C(N)=N/OC(=O)c2cccs2)cc1,12,-4,0%,21µM*,23µM*,u
Fc1ccc(-c2nnsc2Sc2ccccn2)cc1,-2,-14,5%,-42%,-3%,u
CCN(Cc1nc(-c2ccc(C)cc2)no1)C(=O)c1ccco1,14,-13,10%,u,1%,11%
CN(C)c1ccc(C=NNC(=S)Nc2ccc(F)cc2)cc1,-24,u,x,4.6µM*,3.7µM*,x
COc1ccc(C2c3cc(OC)c(OC)cc3CCN2C(=O)c2ccccc2Br)cc1OC (stereo not given),-5,u,6%,u,-11%,u
O=C(NCc1ccccc1)C(CCc1ccccc1)n1c(=O)c(-c2ccccc2)nc2ccccc21 (stereo not given),x,50,x,2.3µM*,-76%,x
O=S(=O)(c1ccc(Br)cc1)N1CCCN(Cc2cccc(F)c2)CC1,-6,-56*,-1%,u,-10%,-11%
CCCCCC(=O)Nc1cccc2ccccc12,4,17,-1%,-1%,-17%,21%
Cc1ccc(C)n1-c1nnc(N2CCCC(C(=O)NCc3cccc(F)c3)C2)s1 (stereo not given),x,x,5%,-17%,u,x
Cc1ccc(NC(=O)Cn2c(=S)[nH]c3ccccc32)cc1,-19,14,5%,u,-28%,0%
CCOC(=O)c1cnc2ccc(OCC)cc2c1NCCN1CCOCC1,9,-25,6%,21µM*,u,20%
CN(CC(=O)Nc1cccc(F)c1)C(=O)C1CC(=O)N(Cc2ccco2)C1 (stereo not given),6,16,x,-19%,-1%,0%
CCOc1ccc(NC(=O)CCN2CCN(C)CC2)cc1,9,6,4%,1%,-4%,-7%
Nc1ccc2c(c1)ncn2CCCn1cnc2cc(N)ccc21,3,-3,2%,u,21µM*,-4%
CC(=O)OCC(=O)[C@@]1(O)CC[C@H]2[C@@H]3CCC4=CC(=O)C=C[C@]4(C)[C@@]3(F)[C@@H](O)C[C@@]21C,-7,-56*,x,2%,-21%,13%
Nc1c(Br)cc(Br)c2c1-c1ccc([N+](=O)[O-])cc1C2,-11,2,x,-5%,-22%,x
O=C(CSc1nnc(CNC(=O)c2ccccc2)o1)NCCc1ccccc1,-2,0,-2%,-13%,0%,4%
CCCCCCCCN1C(=O)[C@H](CC(=O)NCc2cccs2)C[C@@]2(C(=O)OCC)CCCC=C12,x,-62*,x,16µM*,u,x
COc1ccc2[nH]cc(CCNc3ncncc3-c3cccc(C#N)c3)c2c1,x,x,x,u,0.0046µM*,x
O=C(NCc1ccccn1)c1ccc([N+](=O)[O-])cc1,1,-7,4%,-26%,-1%,9%
O=C(/C=C/c1cccc([N+](=O)[O-])c1)c1ccc([N+](=O)[O-])o1,9,-52*,x,0.16µM*,0.16µM*,x
O=C(Cc1ccccc1)NC1CCN(C(=O)c2ccc([N+](=O)[O-])cc2)CC1,12,2,x,-13%,-2%,-2%
C#CCOCCOCCOCCNc1nc(N2CCOCC2)nc(N2CCN(C(=O)[C@H](CCCCN)n3cc(CCCC)nn3)CC2)n1,-6,12,x,1.3µM*,0.21µM*,x
SMILES,Giardia kill,IL1B secr inh,TDP1 inh,DT40 TDP1 no CPT,DT40 TDP1 CPT,ELG1 repair inh
Cc1ccc(C)c(N2CC(C(=O)Nc3nccs3)CC2=O)c1 (stereo not given),16,14,0%,-10%,7%,-2%
CCc1ccccc1NS(=O)(=O)c1ccc(-c2coc(C)n2)cc1,x,x,4%,u,u,x
CC(=O)Nc1cccc(-c2ccnc3c2CC(C(=O)NCCc2ccccc2)O3)c1 (stereo not given),x,76,x,2.9µM*,4.6µM*,x
CCCC1NC(=O)c2cc3ccccc3cc2-n2c1nc1ccc(C)cc1c2=O (stereo not given),x,2,x,18µM*,u,x
COc1ccc(CNC(=O)c2c(N)n(CCCN3CCOCC3)c3nc4ccccc4nc23)cc1,24,-18,-2%,u,u,21µM*
O=C(Nc1ccc(N2CCN(C(=O)c3ccco3)CC2)cc1)c1ccccc1F,16,-24,6%,u,u,u
COc1ccc(NC(=O)CN2CCN(Cc3ccc(F)cc3)S2(=O)=O)cc1Cl,x,x,0%,21µM*,u,x
CCc1nc2ccc(C(=O)Nc3cc(-c4ccccc4)ccc3OC)cn2c1N(C)Cc1ccc(Cl)cc1,x,u,x,21µM*,18µM*,x
CN(Cc1c(F)cccc1Cl)C(=O)c1ccc(NC(=O)CC2SC(N3CCCC3)=NC2=O)cc1 (stereo not given),-8,-11,0%,18µM*,u,10%
CCOC(=O)Nc1oc2ccccc2c(=O)c1CN1CCOCC1,-15,-19,2%,u,-21%,10µM*
O=C(CCNC(=O)c1ccc(Cl)cc1)Nc1ccc(S(=O)(=O)N2CCOCC2)cc1,-24,16,0%[56.1 µM],-4%,u,12%
